# Assay results reported in paper PMC9838217, “Structure of SALL4 zinc finger domain reveals link between AT-rich DNA binding and Okihiro syndrome”.
# Positions count from the first letter of the chain named.
# Biological target: T1, SALL4 ZFC4 WT (HT-SELEX) (Mus musculus, UniProt Q8BX22 870-940)
# T1 sequence: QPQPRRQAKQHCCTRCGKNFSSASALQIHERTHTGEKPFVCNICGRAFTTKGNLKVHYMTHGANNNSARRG
# Test: HT-SELEX; high values mean tight binding
# Conditions: protein: recombinant; vector His6-GST; dsDNA, one strand shown
# Procedure, shortened: (§1)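 Each canonical k-mer's binding signal is its read fraction expressed as fold change over the initial random library. Reads came from MiSeq sequencing, scanned for 6-mers, after up to 6 triplicate cycles in which purified recombinant mouse SALL4 zinc finger cluster 4 (residues 870–940, 1 µg) bound library DNA (1.5 µg first cycle, 200 ng later) in 100 µl of 10 mM Tris–HCl pH 7.5, 50 mM NaCl, poly(dI-dC), DTT for 10 min at room temperature. Complexes were then Ni2+ bead-captured, washed, PCR-amplified and reselected.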
row,Sequence,binding signal [fold-change vs cycle 0]
1,AACGTC,0.624 ± 0.0116
2,AGAGGG,0.489 ± 0.0115
3,GAAGAC,0.8159 ± 0.00405
4,ACCCCA,0.468 ± 0.0336
5,GATTCC,0.9 ± 0.0488
6,AGTTGC,0.578 ± 0.0388
7,AAACAT,1.93 ± 0.14
8,ATATAG,2.33 ± 0.245
9,AGTAGA,1.33 ± 0.0604
10,ATCACG,0.751 ± 0.0409
11,ATAAGG,1.55 ± 0.0418
12,ACCTTG,0.8287 ± 0.00258
13,CCATCC,0.48 ± 0.0325
14,TAGATA,2.23 ± 0.154
15,AAGGTC,0.725 ± 0.0449
16,AAGGTG,0.806 ± 0.0296
17,AGTCTA,1.25 ± 0.0412
18,TAAGTA,2.21 ± 0.113
19,CTCACC,0.488 ± 0.0202
20,ACTTAC,1.44 ± 0.0822

row,Sequence,binding signal [fold-change vs cycle 0]
1,CCTTCG,0.394 ± 0.0327
2,ACTCTG,0.817 ± 0.0779
3,TCCAGA,0.807 ± 0.0459
4,AGTAAC,1.458 ± 0.009
5,GTAACA,1.36 ± 0.0267
6,CAACGG,0.353 ± 0.0289
7,GTACGA,0.706 ± 0.0277
8,CTTCCC,0.499 ± 0.032
9,GACATC,0.75 ± 0.0336
10,CAGCTA,0.637 ± 0.0596
11,ATCTTC,1.42 ± 0.0263
12,CGTGTC,0.335 ± 0.0147
13,CCGATC,0.399 ± 0.0279
14,ATCGAA,1.17 ± 0.0408
15,ACCAGG,0.477 ± 0.0177
16,CTTGAC,0.777 ± 0.0347
17,ACTATA,2.18 ± 0.121
18,GTTGGA,0.713 ± 0.0283
19,AGGGGG,0.323 ± 0.0254
20,CCGTAG,0.35 ± 0.01

# Biological target: T2, SALL4 ZFC4 R900W (HT-SELEX) (Mus musculus, UniProt Q8BX22 870-940, R900W)
# T2 sequence: T1 sequence with R31W
# Test: HT-SELEX; high values mean tight binding
# Conditions: protein: recombinant; vector His6-GST; dsDNA, one strand shown
# Procedure, shortened: as §1
row,Sequence,binding signal [fold-change vs cycle 0]
1,AACGTC,0.722 ± 0.0138
2,AGAGGG,0.556 ± 0.0501
3,GAAGAC,0.962 ± 0.00987
4,ACCCCA,0.525 ± 0.0104
5,GATTCC,0.964 ± 0.0255
6,AGTTGC,0.664 ± 0.014
7,AAACAT,1.88 ± 0.0797
8,ATATAG,1.9 ± 0.143
9,AGTAGA,1.54 ± 0.0844
10,ATCACG,0.856 ± 0.012
11,ATAAGG,1.63 ± 0.0717
12,ACCTTG,0.986 ± 0.024
13,CCATCC,0.541 ± 0.0313
14,TAGATA,2.04 ± 0.12
15,AAGGTC,0.885 ± 0.0273
16,AAGGTG,0.944 ± 0.0313
17,AGTCTA,1.41 ± 0.0887
18,TAAGTA,2.23 ± 0.16
19,CTCACC,0.56 ± 0.0155
20,ACTTAC,1.6 ± 0.106

row,Sequence,binding signal [fold-change vs cycle 0]
1,CCTTCG,0.487 ± 0.0246
2,ACTCTG,0.914 ± 0.0491
3,TCCAGA,0.894 ± 0.029
4,AGTAAC,1.62 ± 0.0372
5,GTAACA,1.52 ± 0.0694
6,CAACGG,0.419 ± 0.0235
7,GTACGA,0.794 ± 0.0311
8,CTTCCC,0.599 ± 0.0427
9,GACATC,0.879 ± 0.011
10,CAGCTA,0.727 ± 0.0267
11,ATCTTC,1.58 ± 0.0645
12,CGTGTC,0.407 ± 0.0314
13,CCGATC,0.473 ± 0.0177
14,ATCGAA,1.16 ± 0.0416
15,ACCAGG,0.564 ± 0.0161
16,CTTGAC,0.934 ± 0.0128
17,ACTATA,1.98 ± 0.101
18,GTTGGA,0.83 ± 0.0624
19,AGGGGG,0.375 ± 0.0258
20,CCGTAG,0.427 ± 0.0139

# Biological target: T3, SALL4 ZFC4 G921D (HT-SELEX) (Mus musculus, UniProt Q8BX22 870-940, G921D)
# T3 sequence: T1 sequence with G52D
# Test: HT-SELEX; high values mean tight binding
# Conditions: protein: recombinant; vector His6-GST; dsDNA, one strand shown
# Procedure, shortened: as §1
row,Sequence,binding signal [fold-change vs cycle 0]
1,AACGTC,0.813 ± 0.0314
2,AGAGGG,0.655 ± 0.0298
3,GAAGAC,0.993 ± 0.0221
4,ACCCCA,0.602 ± 0.0476
5,GATTCC,1.03 ± 0.0179
6,AGTTGC,0.77 ± 0.0363
7,AAACAT,1.72 ± 0.14
8,ATATAG,1.74 ± 0.201
9,AGTAGA,1.41 ± 0.124
10,ATCACG,0.923 ± 0.0125
11,ATAAGG,1.46 ± 0.077
12,ACCTTG,1 ± 0.0262
13,CCATCC,0.633 ± 0.0281
14,TAGATA,1.84 ± 0.212
15,AAGGTC,0.943 ± 0.0196
16,AAGGTG,0.95 ± 0.0211
17,AGTCTA,1.37 ± 0.0788
18,TAAGTA,1.89 ± 0.229
19,CTCACC,0.677 ± 0.0522
20,ACTTAC,1.47 ± 0.146

row,Sequence,binding signal [fold-change vs cycle 0]
1,CCTTCG,0.582 ± 0.0265
2,ACTCTG,0.937 ± 0.0411
3,TCCAGA,0.927 ± 0.0563
4,AGTAAC,1.49 ± 0.109
5,GTAACA,1.39 ± 0.0863
6,CAACGG,0.526 ± 0.0596
7,GTACGA,0.843 ± 0.0399
8,CTTCCC,0.656 ± 0.0665
9,GACATC,0.967 ± 0.0135
10,CAGCTA,0.82 ± 0.0545
11,ATCTTC,1.46 ± 0.104
12,CGTGTC,0.545 ± 0.0369
13,CCGATC,0.64 ± 0.0658
14,ATCGAA,1.2 ± 0.0145
15,ACCAGG,0.658 ± 0.055
16,CTTGAC,0.981 ± 0.0363
17,ACTATA,1.76 ± 0.177
18,GTTGGA,0.883 ± 0.0383
19,AGGGGG,0.443 ± 0.0497
20,CCGTAG,0.516 ± 0.0548
